Assay results taken from PubChem BioAssay (NCI).
This is part of a sample that, as a whole, favours compounds with a hit. Of some 79,000 tested, about 15% had one in any assay. Unmarked numbers belong to inactive results. Active and inactive are the calls of the source. No stated cut-off is given here; in the data, active means growth inhibition above about 70%; inactive means the rest.

Experiments:
[1] = NCI Yeast Anticancer Drug Screen. Data for the rad50 strain (AID 155);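 further: 0% = growth of vehicle-only cultures of the same strain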; conditions: S. cerevisiae rad50 strain growth inhibition, stronger effect = higher value
Outline: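 Genetically altered yeast (DNA repair pathway); compound treatment; growth inhibition vs vehicle ctrl.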

[2] = NCI Yeast Anticancer Drug Screen. Data for the mec2-1 strain (AID 157); conditions: S. cerevisiae mec2-1 strain, stronger effect = higher value
Outline: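 Yeast mec2-1 mutant treated with compound. Readout: growth inhibition vs vehicle controls.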

[3] = NCI Yeast Anticancer Drug Screen. Data for the sgs1 mgt1 strain (AID 161);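 further: 0% = growth of cultures given vehicle only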; conditions: S. cerevisiae sgs1 mgt1 strain, stronger effect = higher value
Outline: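 Inhibition of yeast growth, normalised to vehicle-treated controls, is reported for a strain bearing genetic alterations in DNA damage repair.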

[4] = NCI Yeast Anticancer Drug Screen. Data for the cln2 rad14 strain (AID 165);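 further: 0% = growth equal to vehicle treated cultures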; conditions: S. cerevisiae cln2 rad14 strain, stronger effect = higher value
Outline: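 cln2 rad14 yeast strain; compound exposure; growth inhibition read vs vehicle controls.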

[5] = NCI Yeast Anticancer Drug Screen. Data for the bub3 strain (AID 167); conditions: S. cerevisiae bub3 mutant strain, stronger effect = higher value
Outline: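 Yeast carrying a defined mutation is treated with each compound, and growth is compared with that of vehicle-exposed cells to give inhibition.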

[6] = NCI Yeast Anticancer Drug Screen. Data for the mlh1 rad18 strain (AID 175); conditions: S. cerevisiae mlh1 rad18 strain growth inhibition, stronger effect = higher value
Outline: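 Yeast w/ defined DNA-repair lesions; compound exposure; growth vs vehicle controls → % inhibition.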

[7] = at 5.0 µM (retest, dose inferred, filed as 0.5)
[8] = at 50.0 µM (retest, dose inferred, filed as 5.0)

Structure (SMILES) | growth inhibition [1, 7] | growth inhibition [1, 8] | growth inhibition ([1]; at 50.0 µM) | growth inhibition [2, 7] | growth inhibition [2, 8] | growth inhibition ([2]; at 50.0 µM) | growth inhibition [3, 7] | growth inhibition [3, 8] | growth inhibition ([3]; at 50.0 µM) | growth inhibition [4, 7] | growth inhibition [4, 8] | growth inhibition ([4]; at 50.0 µM) | growth inhibition [5, 7] | growth inhibition [5, 8] | growth inhibition ([5]; at 50.0 µM) | growth inhibition [6, 7] | growth inhibition [6, 8] | growth inhibition ([6]; at 50.0 µM)
COP(=O)(OC)OCC1OC(n2cnc3c(N)ncnc32)C(O)C1O (configuration not stated) | -2% | -2% | 96.5% (active) | 2% | 2% | 95.9% (active) | 0% | -2% | 94.5% (active) | 4% | 4% | 89.7% (active) | -1% | -4% | 96.2% (active) | -3% | -5% | 97.3% (active)
CC(=O)NC(CCC(=O)O)C(=O)O.[NH-]C1CCCCC1[NH-].[Pt+2] (configuration not stated) | 96% (active) | 99% (active) | 99.5% (active) | 99% (active) | 99% (active) | 99.3% (active) | 98% (active) | 99% (active) | 100% (active) | 88% (active) | 98% (active) | 99.4% (active) | 99% (active) | 98% (active) | 99% (active) | 96% (active) | 99% (active) | 99.2% (active)
CC(/C=C1\C(=O)N(C)C(CC(C)C(Cl)(Cl)Cl)C(=O)N1C)C(Cl)(Cl)Cl (configuration not stated) | 6% | 78% (active) | 62.8% | 7% | 74% (active) | 30.8% | 4% | 76% (active) | 57.7% | 25% | 74% (active) | 38.5% | 28% | 79% (active) | 36.2% | 13% | 79% (active) | 70.7% (active)
O=C1C(Cl)=C(c2ccccc2)C1Cl (configuration not stated) | 97% (active) | 100% (active) | 99.2% (active) | 98% (active) | 99% (active) | 99.5% (active) | 99% (active) | 100% (active) | 99.7% (active) | 98% (active) | 99% (active) | 99.5% (active) | 96% (active) | 99% (active) | 99.5% (active) | 99% (active) | 99% (active) | 99.2% (active)
COc1ccc(N2C(=O)C(=O)C(C(C)=O)C2=O)cc1 (configuration not stated) | -1% | 0% | 99.2% (active) | -2% | 6% | 99.3% (active) | 1% | 2% | 99.4% (active) | -4% | 7% | 99% (active) | 1% | 3% | 99.3% (active) | -8% | 4% | 99.2% (active)
O=c1oc(-c2ccc(Cl)c([N+](=O)[O-])c2)ns1 | 1% | 92% (active) | 97.1% (active) | 3% | 93% (active) | 95.3% (active) | 4% | 89% (active) | 97.8% (active) | 4% | 48% | 53.6% | 1% | 91% (active) | 97.2% (active) | 2% | 98% (active) | 91.8% (active)
c1csc(-c2nccc3c2[nH]c2ccccc23)c1 | -18% | 92% (active) | 88% (active) | -17% | 94% (active) | 92.8% (active) | -29% | 95% (active) | 90.2% (active) | -13% | 83% (active) | 91% (active) | -42% | 97% (active) | 91.3% (active) | -19% | 94% (active) | 86.7% (active)
CCOC(=O)C1=C(Nc2ccc(Cl)c(Cl)c2)OC/C1=N\NS(=O)(=O)c1ccc(C)cc1 | 24% | 24% | 17.6% | 15% | 15% | 51.9% | 22% | 22% | 80.3% (active) | 5% | 5% | 51.6% | 15% | 15% | 63% | 27% | 27% | 64.2%
CC(/C=C/c1cccc(C)c1)=N\NC(N)=S | 14% | 41% | 30.4% | 12% | 38% | 53.4% | 16% | 34% | 86.2% (active) | 1% | 11% | 38.6% | 20% | 26% | 81.1% (active) | 23% | 38% | 80.5% (active)
NCCC1=CCCCC1 | 1% | 95% (active) | 88.2% (active) | 5% | 97% (active) | 90.5% (active) | 2% | 98% (active) | 88.3% (active) | -7% | 96% (active) | 35.6% | -4% | 96% (active) | 65% | -2% | 97% (active) | 90% (active)
C=CNC(=O)Oc1ccccc1 | -128% | -156% | -9.95% | -35% | -59% | 30.2% | -47% | -62% | 12.7% | -57% | -73% | 44% | -64% | -81% | -3% | -121% | -130% | 6.25%
C=C(CN(C)C)C(=O)c1ccc(C)cc1C | 34% | 99% (active) | 99.4% (active) | 18% | 99% (active) | 99.5% (active) | 64% | 99% (active) | 99.4% (active) | 24% | 99% (active) | 99.3% (active) | 77% (active) | 99% (active) | 56% | 74% (active) | 99% (active) | 99.2% (active)
COC(=O)C1=C(C(=O)OC)C2C(C)=CC(C)=CN2C(C(=O)OC)=C1C(=O)OC (configuration not stated) | -1% | -7% | 11.2% | 0% | 2% | 5.8% | -10% | 4% | 2.3% | -2% | -5% | 74.3% (active) | 2% | -3% | -6.7% | -4% | -4% | 25.4%
O=C1C=CC(=O)N1Cc1ccccc1 | 98% (active) | 99% (active) | 99.3% (active) | 100% (active) | 100% (active) | 99.7% (active) | 97% (active) | 99% (active) | 99.5% (active) | 97% (active) | 100% (active) | 99% (active) | 99% (active) | 100% (active) | 99.3% (active) | 95% (active) | 100% (active) | 99.2% (active)
CC1(C)CCC(C)(C)c2cc(C(=O)Nc3ccc(C(=O)O)cc3)ccc21 | 21% | 99% (active) | -12.2% | 22% | 96% (active) | -18.1% | 20% | 99% (active) | 0.8% | 36% | 97% (active) | -8.75% | 13% | 98% (active) | 4% | 34% | 97% (active) | 5.75%
CC(=O)Oc1ccc2cc(-c3ccccc3OC(C)=O)c(=O)oc2c1 | 12% | 23% | 48.1% | -11% | -15% | 43.7% | 3% | 30% | 77.2% (active) | -6% | 31% | 30.2% | -15% | 8% | 57.8% | 12% | 0% | 74.5% (active)
O=c1cc(-c2ccccc2)oc2ccc(-c3ccc4oc(-c5ccccc5)cc(=O)c4c3)cc12 | 8% | 40% | 37.3% | 7% | 16% | 40.6% | -10% | 82% (active) | 31.7% | -1% | 39% | 28.4% | 5% | 89% (active) | 59% | 13% | 25% | 87.8% (active)
COc1ccc(C(=O)OC(=O)c2ccc(OC)cc2)cc1 | 5% | 9% | 71.4% (active) | -6% | 7% | 18.1% | 2% | -70% | 22.1% | 4% | -4% | 6.05% | -1% | 8% | 28.1% | -10% | 16% | 74.4% (active)
O=c1cccccc1[O-].O=c1cccccc1[O-].O=c1cccccc1[O-].[La+3] | 87% (active) | 87% (active) | 90.8% (active) | 52% | 52% | 91.8% (active) | 92% (active) | 92% (active) | 87.5% (active) | 59% | 59% | 89.8% (active) | 26% | 26% | 90.7% (active) | 74% (active) | 74% (active) | 88.6% (active)
